Out of some 290,000 compounds screened, about 800 (0.28%) were called active.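 How the source made its calls: active means fall in fluorescence gain of 50% or more versus controls, with final raw signal at or below 3038400; inconclusive means same 50% fall but final raw signal above 3038400; inactive means fall in fluorescence gain under 50%.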 For the sample, actives were picked, then their nearest neighbours and some compounds at random.
Target: CAAX prenyl protease 2 (Saccharomyces cerevisiae (strain ATCC 204508 / S288c)) (UniProt Q03530)
Sequence (Q03530 whole entry, looked up): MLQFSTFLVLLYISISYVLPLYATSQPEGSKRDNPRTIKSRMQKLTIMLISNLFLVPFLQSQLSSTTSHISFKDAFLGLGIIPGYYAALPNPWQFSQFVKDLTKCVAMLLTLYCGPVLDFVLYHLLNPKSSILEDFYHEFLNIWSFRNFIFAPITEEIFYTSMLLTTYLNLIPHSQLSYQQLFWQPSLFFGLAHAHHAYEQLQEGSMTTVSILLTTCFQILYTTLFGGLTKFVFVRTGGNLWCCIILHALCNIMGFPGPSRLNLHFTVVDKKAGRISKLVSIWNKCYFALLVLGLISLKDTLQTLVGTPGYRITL
Experiment: blockers of Rce1 CaaX peptide cleavage – biochemical, fluorescence, cell-free homogeneous, primary screen (AID 2563)
Settings: yeast membranes, quenched prenylated peptide cleavage fluorescence

Row | SMILES | outcome
1 | O=C(Nc1ccc(N2CCCCC2)cc1)c1cc(S(=O)(=O)N2CCOCC2)ccc1F | inactive
2 | CN1c2ccc(C=O)c3c(C=O)ccc(c23)N(C)C1(C)C | active
3 | CCOc1ccc(S(=O)(=O)NCCC(=O)NCC(C)(C)N2CCOCC2)cc1 | inactive
4 | CC(=O)Nc1ccc(NC(=O)CSc2nnnn2C2CCCCC2)cc1 | inactive
5 | COc1ccc(Cl)cc1NS(=O)(=O)c1cccc(C(=O)NC2CCC(O)CC2)c1 (centres undefined) | inactive
6 | Cc1ccc(NC(=O)C2CC(=O)N(c3ccc4c(c3)OCCO4)C2)cc1S(=O)(=O)N1CCCCCC1 (centres undefined) | inactive
7 | O=C(CCNC(=O)c1ccc(Br)cc1)NCCCc1ccccc1 | inactive
8 | CN(CC(=O)NNC(=O)CNC(=O)c1ccccc1Cl)S(=O)(=O)c1ccc(Cl)cc1 | inactive
9 | COCc1c(C(=O)N/N=C\c2cccnc2)nnn1-c1nonc1N | inactive
10 | COCc1c(C(=O)N/N=C/C2CC=CCC2)nnn1-c1nonc1N (centres undefined) | active
11 | Cc1ccc(SCc2c(C(=O)N/N=C/C3CC=CCC3)nnn2-c2nonc2N)cc1 (centres undefined) | inactive
12 | CCCn1c(C2CCCN2c2nc(-c3ccc(C)cc3)cs2)nc2cc(Cl)c(N3CCCCC3)cc21 (centres undefined) | inactive
13 | Cc1ccc(-c2csc(N3CCN(c4cc5c(cc4Cl)nc(-c4ccncc4)n5CCOCCO)CC3)n2)cc1 | active
14 | Cc1ccc(-c2csc(NCCc3nc4cc(Cl)c(Cl)cc4n3CCOCCO)n2)cc1 | inactive
15 | COc1ccc(Cl)cc1NC(=O)CN(C)C(=O)c1cc(-c2cccs2)nn1-c1ccccc1 | inactive
16 | COc1cc2ccccc2cc1C(=O)Nc1ccncc1 | inactive
17 | CCc1nnc(NS(=O)(=O)c2ccc(NC(=O)c3cccc(OC(F)(F)C(F)F)c3)cc2)s1 | inactive
18 | CC1(C)O[C@H]2CC(=O)OCC23[C@H]2CC[C@@]4(C)[C@H](c5ccoc5)OC(=O)[C@H]5O[C@]54[C@]2(C)C(=O)C[C@@H]13 (some centres undefined) | inactive
19 | CCCNC(=O)c1ccc(N2CCC3(CC2)CC(c2cccc(Br)c2)=NO3)c(NC(=O)c2ccco2)c1 | inactive
20 | Cc1cccc(N=C2SC(C)CN2C(=O)CN2C(=O)NC3(CCCC3)C2=O)c1 (centres undefined) | inactive
21 | O=C(NCC(O)c1ccc([N+](=O)[O-])cc1)C1CCCCC1 (centres undefined) | inactive
22 | O=C(CC(c1ccccc1)c1ccccc1)NCC(O)c1ccc([N+](=O)[O-])cc1 (centres undefined) | active
23 | CC(=O)NCC(O)c1ccc([N+](=O)[O-])cc1 (centres undefined) | inactive
24 | Cc1ccc(OCC(=O)Oc2ccccc2[N+](=O)[O-])cc1 | inactive
25 | Cc1cc(C)c(C)c(S(=O)(=O)N2CCN(C(=O)c3ccc4c(=O)n5c(nc4c3)CCC5)CC2)c1C | inactive

Row | SMILES | outcome
26 | COc1ccc(CCNC(=S)N2CCN(S(=O)(=O)c3ccc(F)cc3)CC2)cc1 | inactive
27 | CC(=O)C12CC(C)=C(C)CC1CC1C3CCC4=CC(=O)CCC4(C)C3CCC12C (centres undefined) | inactive
28 | CSc1nsc(NC(=O)Nc2ccccc2)n1 | inactive
29 | CCN(Cc1ccccc1)C(=O)Cc1ccc(OC)c(S(=O)(=O)N2CCOCC2)c1 | inactive
30 | O=C(COc1coc(CN2CCN(c3ccccc3)CC2)cc1=O)Nc1ccccc1F | inactive
31 | COCCCN(C(=O)CSCc1ccc(C)cc1)c1c(N)n(Cc2ccccc2)c(=O)[nH]c1=O | inactive
32 | COc1ccc(N2CCN(S(=O)(=O)c3cc4c5c(c3)C(C)C(=O)N5CCC4)CC2)cc1 (centres undefined) | inactive
33 | O=C(Nc1ncccc1O)c1ccc(S(=O)(=O)N2CCCCCC2)cc1 | inactive
34 | COc1cc(C2C(C(=O)c3cccs3)=C(O)C(=O)N2CCN2CCOCC2)ccc1OCCC(C)C (centres undefined) | inactive
35 | Cc1ccc2nc(SCC(=O)N3CC(C)OC(C)C3)nc(=O)n2c1 (centres undefined) | inactive
36 | Cc1cccc(C)c1NC(=O)CNC(=O)c1c(C)nn(-c2ccccc2)c1C | inactive
37 | CCc1noc(C)c1C(=O)N1CCCSC1=Nc1ccccc1OC | inactive
38 | CCCCn1c(N)c(N(CC(C)C)C(=O)C2CSC3(C)CCC(=O)N23)c(=O)[nH]c1=O (centres undefined) | inactive
39 | COc1ccc(CNC(=O)COC(=O)CCS(=O)(=O)c2ccc(C)cc2)cc1OC | inactive
40 | Cc1c(NC(=O)C(C)Oc2cccc(Cl)c2)c(=O)n(-c2ccccc2)n1C (centres undefined) | inactive
41 | O=C(NC1CCCCC1)c1ccc(-c2ccc(Cl)cc2)o1 | inactive
42 | CCOc1ccc(C(C)=O)cc1COC(=O)CNC(=O)c1cccs1 | inactive
43 | O=C(COc1coc(CN2CCN(c3ccccc3F)CC2)cc1=O)N1CCc2ccccc21 | inactive
44 | O=c1[nH]c(/C=C/c2cccc(Br)c2)nc2ccccc12 | inactive
45 | COc1ccc(NC(=O)CN(C)C(=O)c2ccc(COc3ccccc3)o2)cc1 | inactive
46 | Cc1ccc(S(=O)(=O)N2CCOCC2)cc1C(=O)Nc1ccccc1N1CCCC1 | inactive
47 | COc1ccc([C@@H]2[C@@H]3C(=O)N(C(C)(C)C)C(=O)[C@@H]3[C@]3(Cc4ccccc4)C(=O)N(c4cccc(Br)c4)C(=O)N23)cc1 | inactive
48 | CCCNC(=O)c1c(N)n(-c2ccc(S(N)(=O)=O)cc2)c2nc3ccccc3nc12 | active
49 | Cc1noc(C)c1C(=O)NCCc1ccc(S(N)(=O)=O)cc1 | inactive
50 | CCOC(=O)c1c(C)c(C(=O)NCCc2ccc(S(N)(=O)=O)cc2)c(C)n1CC | inactive

Row | SMILES | outcome
51 | CN(C)C(CNC(=O)c1cccc(S(=O)(=O)Nc2ccc(Br)cc2)c1)c1ccco1 (centres undefined) | inactive
52 | COc1ccc(N2CC(C(=O)NCCN3C(=O)S/C(=C\c4cccnc4)C3=O)CC2=O)c(OC)c1 (centres undefined) | inactive
53 | CC1(C)C/C(=N/Nc2ccc([N+](=O)[O-])cc2[N+](=O)[O-])C(C)(C)O1 | inactive
54 | COc1ccc(C(CNC(=O)c2ccc(NS(=O)(=O)c3ccc(F)c(C)c3)cc2)N(C)C)cc1 (centres undefined) | inactive
55 | CCOC(=O)c1cnc2nc(SCc3ccccc3Cl)[nH]n2c1=O | inactive
56 | CCOC(=O)c1cc(C(C)C)sc1NC(=O)COC(=O)c1nccnc1N | inactive
57 | Cc1nc2ccccc2c(=O)n1-c1ccc(NS(=O)(=O)c2ccc(F)cc2F)cc1 | inactive
58 | O=C(CNC(=O)c1ccccc1Br)NCCSc1ccc(Br)cc1 | inactive
59 | COc1ccc(-c2oc3ncn(Cc4ccco4)c(=N)c3c2-c2ccc(OC)cc2)cc1 | active
60 | N=c1c2c(-c3ccccc3)c(-c3ccccc3)oc2ncn1Cc1ccco1 | inactive
61 | COc1ccc(-c2oc3ncnc(NCCCO)c3c2-c2ccc(OC)cc2)cc1 | inactive
62 | CCCCn1c(N)c(N(CCOC)C(=O)COc2c(C)cccc2C)c(=O)[nH]c1=O | inactive
63 | COc1ccc(CCNC(=O)c2ccccc2OCc2ccccc2)cc1 | inactive
64 | CCCOc1ccccc1C(=O)NCCCC(=O)O | active
65 | CCCCOCCCNC(=O)c1ccccc1OCC | inactive
66 | O=C(Nc1ccc2nc3n(c(=O)c2c1)CCCC3)c1ccc(Cl)nc1 | inactive
67 | O=C(Nc1ccc(S(=O)(=O)N2CCCCC2)cc1)C1CCN(C(=O)c2ccc(F)cc2)CC1 | inactive
68 | CC1(C)CC(N(Cc2ccccc2)C(=O)Cc2ccccc2)CCO1 (centres undefined) | inactive
69 | CC(=O)N(Cc1cccs1)C1CCOC(C)(C)C1 (centres undefined) | active
70 | O=C(O)CCC(=O)N(Cc1cccs1)Cc1cccs1 | inactive
71 | COc1ccccc1CNC(=O)CSc1nc(=O)n(Cc2ccncc2)c2c1CCC2 | inactive
72 | Cc1ccccc1C(=O)NCC(c1ccco1)N1CCc2ccccc21 (centres undefined) | inactive
73 | O=C(NCCS(=O)(=O)N1CCN(c2ccc(F)cc2)CC1)c1ccc2c(c1)OCO2 | inactive
74 | N#CCCN(C(=O)COC(=O)c1ccc(S(=O)(=O)N2CCCCCC2)cc1)c1ccccc1 | inactive
75 | Cc1ccccc1OCC(=O)Nc1ccc2c(c1)ncn2C | inactive

Row | SMILES | outcome
76 | COc1cc(NC(=O)CSC(=S)N2CCCC2)c(OC)cc1Cl | inactive
77 | CN(C)c1ccc(/C=N/NC(=O)C(O)c2ccc(Br)cc2)cc1 (centres undefined) | active
78 | CN(C)c1ccc(/C=N/NC(=O)c2ccc(Cn3cc(Br)cn3)o2)cc1 | inactive
79 | O=C(O)c1ccc(/C=N/NC(=O)c2ccc(Br)cc2)cc1 | inactive
80 | COc1ccc(S(=O)(=O)N2CCCCC2)cc1NC(=O)c1cc([N+](=O)[O-])ccc1N1CCOCC1 | inactive
81 | CC1(c2ccc(Cl)cc2Cl)NC(=O)N(CC(=O)Nc2cccnc2Cl)C1=O (centres undefined) | inactive
82 | COc1ccc(C(CNC(=O)c2cccc(S(=O)(=O)Nc3ccccc3Cl)c2)N2CCOCC2)cc1 (centres undefined) | inactive
83 | O=C(CCC1CCCCC1)Nc1cc(C(F)(F)F)ccc1N1CCOCC1 | inactive
84 | O=C(CN1CCOCC1)Nc1cccc([N+](=O)[O-])c1 | inactive
85 | Cc1ccc(S(=O)(=O)CC(=O)Nc2sc(C)c(C)c2C(N)=O)cc1 | inactive
86 | CCCCCCCCCCOC(=O)Cn1c(COc2cccc(OC)c2)[n+](C)c2ccccc21 | active
87 | CCn1c(=N)n(CC(=O)c2cccc(OC)c2)c2ccccc21 | inactive
88 | CCCCOC(=O)Cn1c(=N)n(CCN(CC)CC)c2ccccc21 | inactive
89 | COc1cccc(OCC(=O)Nc2ccccc2C(N)=O)c1 | inactive
90 | Cc1ccc(OCc2nc3ccccc3n2C)cc1 | inactive
91 | CCCCCCCCCCOC(=O)Cn1c(COc2ccc(C)cc2)[n+](C)c2ccccc21 | active
92 | Cc1ccc(CC(=O)N(C)CC(=O)N(CC(C)C)c2c(N)n(CC(C)C)c(=O)[nH]c2=O)cc1C | inactive
93 | Cc1ccc(Cc2nnc(SCC(=O)Nc3ccccc3C)[nH]c2=O)cc1 | inactive
94 | Cc1cccc(C)c1OCC(=O)NC(Cc1c[nH]c2ccccc12)C(=O)O (centres undefined) | inactive
95 | CC(=O)NC(Cc1c[nH]c2ccccc12)C(=O)O (centres undefined) | active
96 | CC(=O)NC(Cc1c[nH]c2ccccc12)C(=O)NCCc1ccccc1 (centres undefined) | inactive
97 | COc1ccccc1CCC(=O)NNC(=O)c1ccncc1 | inactive
98 | O=C(COC(=O)CCOc1ccccc1)Nc1cc(S(=O)(=O)N2CCCCC2)ccc1Cl | inactive
99 | CCN(CC)c1ccc(NC(=O)c2ccc(=O)[nH]c2)cc1S(=O)(=O)Nc1ccc(OC)cc1 | inactive
